Out of some 110,000 compounds screened, about 80 (0.07%) were called active. The sample holds actives, similar compounds and a random draw of the others, so the mix is not that of the screen. Unmarked numbers belong to inactive results.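 The calls were made as follows: active = inhibition above the mean of the plate negative controls plus 5 SD (cut at about 13% in these data); inactive = the rest.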

A short description of this assay: blockers of IgG-bead uptake by macrophages – imaging, J774A.1 cells, IgG beads, primary screen (AID 1029).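 Also: phagocytic index as fraction of beads internalized from green versus red external bead signal; plate controls were DMSO negative control for no effect and cytochalasin-D positive control for full effect.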 The conditions noted are these: J774A.1 macrophage IgG-bead phagocytosis, at 5 µM, hits give high values.
`CCOC(=O)C(O)(c1ccc(N)c(OC)c1)C(F)(F)F` (centres undefined): the inhibition is -1.1%.
In the case of `CCOC(=O)C(O)(c1ccc(NC(=O)c2ccco2)c(OC)c1)C(F)(F)F` (centres undefined) it was 2.8%.
On to `CN(C)C(=O)Oc1ccc(OCc2cccc[n+]2C)cc1`, for which the inhibition is -2.17%.
In the case of `O=c1[nH]c(=S)n(C2CC2)c(O)c1/C=N/N1CCOCC1` it was -3.16%.

By inhibition is commonly meant the relative decrease from the control value, in per cent.
